{"source": "PubChem BioAssay (NCI)", "note": "This is part of a sample that, as a whole, favours compounds with a hit. Of some 83,000 tested, about 20% had one in any assay.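 Negative percent growth values reflect cell death: -40 means 40% of the cells present at the start died, and -100 means all died.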 A number with no mark means an inactive call. The source made the active and inactive calls.", "data": [{"test_system": "U251 CNS", "assay": "NCI-60 one-dose screen, 48 h (100 = growth as untreated, 0 = no growth, -100 = all killed)", "details": "10 µM unless noted", "procedure": "Growth inhibition of the U251 human tumor cell line is measured as a screen for anti-cancer activity. Cells are grown in 96 well plates and exposed to the test compound for 48 hours. Compounds are tested at a single concentration, which is 10^-5 M for most compounds. The reported endpoint is percent growth (GI% or GIPRCNT), where numbers from 0 - 100% represent growth inhibition, and numbers from -100% - 0 represent cell death. For example, a value of 40 represents 60% growth inhibition. A value of 0 means no net growth occurred over the course of the experiment. A value of -40 indicates 40% of cells at the beginning of the experiment died by the end of the experiment. A value of -100 means all cells are dead at the end of the experiment.\nNCI-60 Human Tumor Cell Lines Screen was performed using the standard one-dose NCI protocol, which is described in more detail at https://dtp.cancer.gov/discovery_development/nci-60/default.htm.\nCompounds with GIPRCNT values below 10 were considered active. Activity score was based on GIPRCNT using the following formula: […]\nScore is 0 for GIPRCNT values of 100 or above, 50 for GIPRCNT values of 0, and 100 for GIPRCNT values of -100.", "values": [{"smiles": "C=C1C(=O)O[C@H]2[C@H]1CC/C(Cn1cc(CNCCc3c[nH]c4ccccc34)nn1)=C\\CC[C@@]1(C)O[C@@H]21", "growth": "92.8%"}, {"smiles": "C=C(CNCCc1ccc(O)cc1)[C@@H]1CC[C@]2(COC3CCCCO3)CC[C@]3(C)[C@H](CC[C@@H]4[C@@]5(C)CCC(NCCO)C(C)(C)[C@@H]5CC[C@]43C)[C@@H]12", "note": "(stereo not given in full)", "growth": "-95% (active)"}, {"smiles": "CCN(CC)CCOc1ccc(/C(=C(\\C)c2ccc(OC)c(F)c2)c2ccc(Cl)cc2)cc1", "growth": "66.8%"}, {"smiles": "N#C/C=C(\\c1ccc([N+](=O)[O-])cc1)n1nnc2cc(Cl)c(Cl)cc21", "growth": "11.8%"}, {"smiles": "COc1ccc(-c2nc3sc4c(c3c(=O)[nH]2)CCCC4)c2ccccc12", "growth": "6.38% (active)"}, {"smiles": "COC(=O)CCCNC(=O)C(=O)c1c(O)c(O)c(C(C)C)c2cc(C)c(-c3c(C)cc4c(C(C)C)c(O)c(O)c(C(=O)C(=O)NCCCC(=O)OC)c4c3O)c(O)c12", "growth": "-62.4% (active)"}, {"smiles": "CCOC(=O)c1c(C)nc2c(c1N)/C(=C/c1ccc(OC)cc1)C(=O)N2Cc1ccc(F)cc1", "growth": "-81.5% (active)"}, {"smiles": "O=C(CC12CC3CC(CC(C3)C1)C2)NCCOCCOCCNC(=O)c1cc2c(o1)C(=O)c1ccccc1C2=O", "growth": "-87.8% (active)"}, {"smiles": "O=C1CCC(N2C(=O)c3cccc(NCCCC4CCN(CCNC(=O)c5cc6c(o5)C(=O)c5ccccc5C6=O)CC4)c3C2=O)C(=O)N1", "note": "(stereo not given)", "growth": "-83.6% (active)"}, {"smiles": "CCCCCCCCc1cc[n+](CC(=O)c2ccc(Br)cc2)cc1", "growth": "-85.2% (active)"}, {"smiles": "Cc1cc2c(F)c(Oc3ncnc(Nc4ccc(N5C[C@@H](C)N[C@@H](C)C5)cc4)c3C#N)cc(F)c2[nH]1", "growth": "11.2%"}, {"smiles": "Clc1ccc(-c2nc(NCCc3ccccc3)nc3c(NCCc4ccccc4)cnn23)cc1", "growth": "48.4%"}, {"smiles": "Cc1nc(Nc2ccc(NC(=S)Nc3ccccc3)cc2)nc2nc(SCc3ccccc3)[nH]c(=O)c12", "growth": "100%"}, {"smiles": "C=C(Cl)COC(=O)C(C)(C)O", "growth": "100%"}, {"smiles": "Cc1cc(N2CCCCC2)nc(N(CCNc2ccnc3cc(Cl)ccc23)Cc2ccccn2)n1", "growth": "41.8%"}, {"smiles": "COc1cc2c(cc1OC)-c1ccc3cc4c(cc3c1N(CCCn1ccnc1)C2)OCO4", "growth": "-6.84% (active)"}, {"smiles": "O=C(/C=C/C12c3ccccc3C(c3ccccc31)C1C(=O)NC(=O)C12)c1ccccc1", "note": "(stereo not given)", "growth": "25.6%"}, {"smiles": "Cc1ccc(/C(=N\\N=C(N)N)c2ccccc2)cc1", "growth": "12.7%"}, {"smiles": "CCN(CC)c1ccc(Nc2ccc(CC(=O)c3ccccc3)cc2)cc1", "growth": "56.2%"}, {"smiles": "O=C(/C=C/C12c3ccccc3C(c3ccccc31)C1C(=O)N(c3ccccc3)C(=O)C12)c1ccccc1", "note": "(stereo not given)", "growth": "7.97% (active)"}, {"smiles": "O=C(O)CC1Sc2ccccc2NC1=O", "note": "(stereo not given)", "growth": "103%"}, {"smiles": "C=C(C)[C@@H]1CC[C@]2(CN)CC[C@]3(C)[C@H](CC[C@@H]4[C@@]5(C)CCC(N)[C@@](C)(CO)[C@@H]5CC[C@]43C)[C@@H]12", "note": "(stereo not given in full)", "growth": "-93.8% (active)"}, {"smiles": "CNCCNc1nc2ccccc2c2c(=O)c3cc(F)ccc3oc12", "growth": "50.2%"}, {"smiles": "CC1(C)N=C(N)N=C(N)N1c1cccc(CN)c1", "growth": "98.9%"}, {"smiles": "CCN(CC)CCNc1ccc(C)c2sc3cc(C)ccc3c(=O)c12", "growth": "45.5%"}, {"smiles": "Cc1cc(=O)c2cc3nc(-c4cccnc4)oc3c(Br)c2o1", "growth": "97.8%"}, {"smiles": "O=c1[nH]c(NCc2nnnn2-c2ccc(Br)cc2)nc2sc3c(c12)CCCC3", "growth": "83.8%"}, {"smiles": "O=C(CC1Sc2ccccc2NC1=O)NNc1ccc(F)cc1", "note": "(stereo not given)", "growth": "85.2%"}, {"smiles": "COc1cccc(-c2nc3sccn3c2-c2ccnc(NCCNS(=O)(=O)c3c(Cl)cccc3Cl)c2)c1", "growth": "70.1%"}, {"smiles": "COc1ccc(OC)c(Nc2nc3nonc3nc2Nc2cccc(Br)c2)c1", "growth": "3.05% (active)"}, {"smiles": "COc1ccc(/C=C2\\COc3ccc(O)c(O)c3C2=O)c(OC)c1", "growth": "44.4%"}, {"smiles": "C=C1C(=O)O[C@H]2[C@H]1CC/C(COC(=O)/C=C\\C(=O)NCc1ccc(Cn3c(=O)sn(-c4ccc(Cl)cc4)c3=O)cc1)=C\\CC[C@@]1(C)O[C@@H]21", "growth": "-78.3% (active)"}, {"smiles": "Cn1cc(-c2ccc3nc(-c4ccc(CC(=O)Nc5cc(C(C)(C)C)no5)cc4)cnc3c2)cn1", "growth": "37.3% [30 µM]"}, {"smiles": "COc1cc2c(cc1OC)-c1ccc3cc4c(cc3c1N(CCN1CCCC1)C2)OCO4", "growth": "-55.7% (active)"}, {"smiles": "Cc1csc(NC(=O)c2sc3nc(-c4cccs4)ccc3c2N)n1", "growth": "91.3%"}, {"smiles": "COC(=O)[C@]12CC[C@@H](C)[C@H](C)[C@@H]1C1=CC[C@@H]3[C@@]4(C)C(C=O)=C[C@@](C)(CO)C4=CC[C@@]3(C)[C@]1(C)CC2", "growth": "23.4%"}, {"smiles": "O=[N+]([O-])c1ccc(-c2cc3c(Nc4ccc(OCc5cccc(Cl)c5)c(Cl)c4)ncnc3s2)cc1", "growth": "52.8%"}, {"smiles": "Cl.Fc1c[c-]c(-c2ccccn2)c(F)c1.[Pt].c1ccc(P(c2ccccc2)C([PH+](c2ccccc2)c2ccccc2)[PH+](c2ccccc2)c2ccccc2)cc1", "growth": "16.4%"}, {"smiles": "CCN(CC)CC(O)CNc1c2ccc(Cl)cc2nc2ccc(OC)cc12", "note": "(stereo not given)", "growth": "-28.3% (active)"}, {"smiles": "N#Cc1cccc(-c2nc3ccccn3c2NCCN2CCOCC2)c1", "growth": "98.2%"}]}]}
